The list is not random: actives were taken first. Their share in the collection is about 11%.
3T3 cytotox: Cytotoxic Profiling in NIH 3T3 Cell Line of Diverse Libraries Using Quantitative High-Throughput Screening | NIH 3T3 viability, CellTiter-Glo ATP luminescence, 48-72 h | Potency, µM (highest dose often 96.7 µM), most hits filed as inhibitors | AID 1345082, 2018 | 94,000 compounds, 4.3% hits; note: nearly all actives have a fitted effect of over 55% in size
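Cytotoxicity is measured as loss of cellular ATP: NIH 3T3 cells (400/well) are exposed to compound for 48 or 72 hr at 37 °C, then CellTiter-Glo luminescence is imaged after 10 min at room temperature.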
Luciferase inh: Firefly luciferase inhibition profiling of diverse chemical library using quantitative high-throughput screening; Luciferin 4-monooxygenase (Photinus pyralis), P08659; purified P. pyralis luciferase, luminescence, biochemical; Potency, µM (top dose mostly 115 µM), hits mostly inhibitors; 76,000 compounds, 2.5% hits; AID 1347043, 2019; note: nearly all actives have a fitted effect of over 65% in size
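FLuc 10nM, D-luciferin 10uM, ATP 10uM, Mg acetate 10mM, Tris acetate pH 7.5, Tween/BSA; cpd qHTS; enzyme added last; CCD luminescence.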
hNpr1 antagonist: Natriuretic polypeptide receptor (hNpr1) antagonism - Primary qHTS; Atrial natriuretic peptide receptor 1 (Homo sapiens), P16066; HEK293 hNpr1 GloSensor cGMP, ANP-stimulated luminescence; Potency, µM (series often up to 46.3 µM), hits mostly inhibitors; 76,000 compounds, 1.6% hits; AID 1347048, 2019; calls by dose curve; note: nearly all actives have a fitted effect of over 60% in size
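Compound pre-incubated 30 min at room temperature on GloSensor-loaded HEK293 cells stably carrying hNpr1 and the pGS-40F cGMP biosensor. Stimulation uses hNppA at 0.1 nM final; luminescence is taken at baseline and 20 min post-agonist.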
HEK cytotox: Cytotoxic Profiling in HEK 293 Cell Line of Diverse Libraries Using Quantitative High-Throughput Screening. 94,000 compounds, 6.6% hits. HEK 293 viability, ATP luminescence (CellTiter-Glo), 48-72 h. Potency, µM (highest dose often 115 µM), usual class: inhibitors; note: nearly all actives have a fitted effect of over 60% in size
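Cytotoxicity was scored by loss of ATP-coupled luminescence (CellTiter-Glo) in HEK 293 cells. Compound treatment ran 48 or 72 hr at 37 degree Celsius, 5% CO2, 95% humidity.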
Npr1 antag conf: Natriuretic polypeptide receptor (hNpr1) antagonism - Confirmation; shares compounds with hNpr1 antagonist; HEK293 hNpr1 cGMP GloSensor luminescence, ANP-stimulated; Potency, µM (highest dose often 57.6 µM), actives largely listed as inhibitors; 1,400 compounds, 76% hits; AID 1347044, 2019; calls by dose curve; note: nearly all actives have a fitted effect of over 70% in size
Npr2 selectivity: Natriuretic polypeptide receptor (hNpr2) antagonism - Subtype selectivity assay; Potency, µM (highest dose often 57.6 µM), usual class: inhibitors; shares compounds with hNpr1 antagonist; 1,400 compounds, 67% hits; HEK293 hNpr2 GloSensor cGMP luminescence, CNP-stimulated; calls by dose curve; note: nearly all actives have a fitted effect of over 70% in size
FLuc counter: Natriuretic polypeptide receptor (hNpr1) antagonism - Confirmation firefly luciferase (FLuc) inhibition counterscreen; purified FLuc enzyme, luminescence, Km substrate; AID 1347047, 2019; Potency, µM (doses to about 57.6 µM), hits mostly inhibitors; 1,400 compounds, 0.7% hits; shares compounds with hNpr1 antagonist
GloSensor cGMP: Natriuretic polypeptide receptor (hNpr1) antagonism - Counterscreen GloSensor control cell line | shares compounds with hNpr1 antagonist | HEK293 GloSensor cGMP, SNP-stimulated, luminescence | Potency, µM (highest dose often 57.6 µM), hits mostly inhibitors | 1,400 compounds, 69% hits; calls by dose curve; note: nearly all actives have a fitted effect of over 70% in size
Hits are given with their value; – = inactive; ? = inconclusive; · = no result shown. Unless noted, calls come from the whole dose curve; as a rule, active = well fitted curve in the direction sought with a large enough effect; inconclusive = small, poorly fitted or top-dose-only effect, or another doubt; inactive = no such curve, though single readings can be large; an effect the other way counts as inactive or inconclusive.

SMILES	3T3 cytotox	Luciferase inh	hNpr1 antagonist	HEK cytotox	Npr1 antag conf	Npr2 selectivity	FLuc counter	GloSensor cGMP
N#Cc1ccc(CN2C3CCC2CN(C(=O)c2ccncc2)C3)cc1	?	–	–	?	·	·	·	·
COc1ccc(CN2C[C@H]3CN(Cc4ccc5c(c4)OCCO5)CCN3C2=O)cc1	?	–	10µM	?	14µM	16µM	–	14µM
N#Cc1ccc(CN2CCc3nc(C(=O)NCc4cccc(F)c4)oc3CC2)cc1	?	–	?	?	40µM	?	–	31µM
COc1cccc(CN2CCN(c3nc4c(s3)c(C)nn4C)CC2=O)c1	?	–	?	?	?	?	–	?
COc1ccc(CN2CCN3C(=O)N(Cc4ccc(OC)cc4)C[C@H]3C2)cc1	?	–	14µM	?	13µM	18µM	–	14µM
CCCc1cc(C(=O)N2CCC(=O)N(Cc3ccccc3)C(CC)C2)ccn1 (stereo not given)	?	–	11µM	?	9.7µM	12µM	–	11µM
O=C1Nc2ccccc2O[C@H]2C[C@@H]1N(Cc1ccnc3ccccc13)C2	?	–	–	–	·	·	·	·
O=C(Nc1ccccc1)c1cc2n(n1)CC(c1ccc(Cl)cc1)OC2 (stereo not given)	–	–	13µM	?	?	?	–	?
CN1C[C@@H](NC(=O)Nc2ccccc2)C[C@H]1c1nc(-c2ccccc2)no1	–	–	–	?	·	·	·	·
O=C(Cc1c[nH]c2ncc(-c3ccccc3)cc12)N1CCCC1	?	–	?	?	28µM	?	?	?
CC(C)NC(=O)C1CCN(Cc2ccccc2-c2cccnc2)CC1	–	·	·	–	·	·	·	·
Cc1cc(=O)n(CC(=O)Nc2ccc(Cl)cc2)c(N2CCc3ccccc3C2)n1	?	–	–	?	·	·	·	·
COc1cccc(C(=O)N2CCC(N3C[C@H](O)C[C@H]3C(=O)NC3CCCCC3)CC2)c1C	–	–	–	–	·	·	·	·
COc1ccc(CN2CCCCC23Cc2ccccc2CNC3=O)c(OC)n1 (stereo not given)	?	·	·	?	?	17µM	–	–
CC(C)=CCC1(CO)CCCN(Cc2csc(C)n2)C1 (stereo not given)	–	–	–	?	·	·	·	·
O=C1COc2ccc(OCc3cncs3)nc2CN1CCOc1ccccc1	?	–	32µM	?	40µM	31µM	–	?
Cc1cnc(CC2CCCN(C(=O)Cc3cccc(F)c3)C2)n1C(C)C (stereo not given)	–	·	·	–	·	·	·	·
CC(C)Oc1ccc(CN2C[C@@H](CO)[C@H](c3ccncc3)C2)cc1	–	–	11µM	40µM	?	?	–	27µM
O=C(NCc1cccnc1)c1cnc2n[nH]c(-c3ccccc3)c2n1	·	·	·	·	25µM	13µM	–	–
OC1CC(c2cc(N3CCN(c4nsc5ccccc45)CC3)ncn2)C1 (stereo not given)	18µM	–	1.6µM	11µM	2.7µM	3.1µM	–	2.4µM
N#Cc1cccnc1-c1ccc(C(=O)N2CCC(NC(=O)Cc3ccccn3)CC2)cc1	–	·	·	?	·	·	·	·
CC(C)(C)COC(=O)N1C[C@H](C(N)=O)[C@H]2c3ccccc3N(CC3CC3)C(=O)[C@]21C	–	·	·	?	·	·	·	·
CN(C/C=C/c1ccccc1)c1cc(C2CC(O)C2)nc(N)n1 (stereo not given)	–	–	13µM	?	22µM	17µM	–	24µM
CCC(Cn1cnc(-c2ccccc2)c1-c1ccc(C#N)cc1)N1CCN(C)CC1 (stereo not given)	?	–	11µM	79µM	24µM	17µM	–	–
COc1cccc(C(=O)N2CCC(C(=O)N3CCCC(c4nc5ccncc5[nH]4)C3)CC2)c1 (stereo not given)	–	·	·	–	·	·	·	·
SMILES	3T3 cytotox	Luciferase inh	hNpr1 antagonist	HEK cytotox	Npr1 antag conf	Npr2 selectivity	FLuc counter	GloSensor cGMP
O=C(NCCc1ccc(Cl)cc1)c1nc(-c2cccnc2)c2cnccn12	?	–	–	?	·	·	·	·
C#CCNC(=O)c1cn2cc(-c3ccc(C)cc3)sc2n1	–	·	·	–	·	·	·	·
Cc1nnc(-c2cc(-c3cnn(C)c3)ccn2)n1C1CCCCC1	?	–	–	–	·	·	·	·
Cc1ccccc1C(=O)N1CCN(C(=O)c2nnn3c2COC(c2ccc(Cl)cc2)C3)CC1 (stereo not given)	?	–	?	?	27µM	?	–	?
Cc1cc(N2CCN(Cc3ccccc3)CC(O)C2)nc(N)n1 (stereo not given)	–	–	–	–	·	·	·	·
Cn1ncc2c(C(=O)Nc3cccc(F)c3)cc(-c3cccc(C(F)(F)F)c3)nc21	–	·	·	–	·	·	·	·
CCC(C(=O)Nc1ccc2c(c1)CN(Cc1ccc(OC)cc1OC)C(=O)C(C)O2)c1ccccc1 (stereo not given)	?	–	–	?	·	·	·	·
Cc1ccccc1-c1[nH]nc2ncc(-c3cnn(C)c3)nc12	?	–	–	?	·	·	·	·
Cc1ccccc1CN1CCc2nc(C(=O)NCc3ccncc3)oc2CC1	?	–	22µM	?	31µM	31µM	–	25µM
Cc1nc(N2CCC(N[C@H]3Cc4ccccc4[C@@H]3N)CC2)c2ccsc2n1	–	–	–	?	·	·	·	·
Cc1ccc(NC(=O)Cn2c(-c3ccc(F)cc3)nc(C)c(CCO)c2=O)c(Cl)c1	–	–	–	?	·	·	·	·
CCN1c2cc(C(=O)Nc3ccc(Br)cc3)ccc2C(=O)N2CCCCC21 (stereo not given)	?	–	–	?	·	·	·	·
CCCn1cc(C(=O)NCC2COc3cc(OC)ccc3C2)c(C)n1 (stereo not given)	?	–	11µM	?	19µM	22µM	–	19µM
Cc1nc(N2CCC(C(=O)NC3CCCCCCC3)CC2)cc(C(F)(F)F)n1	–	?	10µM	?	7.7µM	14µM	–	7.7µM
COc1ccc(OCC2(C)COc3ccc(C(=O)N(C)CCN(C)C)cc3N2)cc1 (stereo not given)	?	–	–	–	·	·	·	·

Screening results (PubChem)
